# Test system: FES
# Conditions: concentration: 1 μM, replicates: in singlicate; n = 1
# 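Further: KINOMEscan kinase panel screen.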
row,Compound,%Inh [%]
1,Cn1cc(-c2[nH]c3cc(NC(=O)[C@H](N)C4CCCCC4)cc4c3c2C=NNC4=O)cn1,0
2,O=C(Nc1ccccc1F)NC1CCN(c2ccnc(Nc3ccc(F)cc3)n2)CC1 [GSK1379800],0
3,Cc1ccc(F)c(C(=O)Nc2cccc(-c3nn4ccccc4c3-c3ccnc(Nc4cccc(F)c4)n3)c2)c1F [GSK361061],0
4,O=C(O)C(F)(F)F.O=C(O)C(F)(F)F.O=c1[nH]ccc2nc(N[C@@H]3CCCNC3)nc(Nc3ccc(S(=O)(=O)N4CCOCC4)cc3)c12 [GSK2177277],68
5,CN1CCN(CCCNc2nccc(-c3c(-c4ccc(F)cc4)nn4cc(C(F)(F)F)ccc34)n2)CC1 [GW621581],0
6,CSc1cccc2c(-c3ccncn3)c(-c3ccc(F)cc3)nn12 [GW514786],0
7,O=C(Nc1cccc(-c2nn3ccccc3c2-c2ccnc(Nc3cccc(C(F)(F)F)c3)n2)c1)c1c(F)cccc1F [GSK292658],0
8,COc1ccc(Nc2nccc(N3CCC(NC(=O)Nc4cccc(OC)c4)C3)n2)cc1 (stereo not shown) [GSK1379742],9
9,Cc1cccc(NC(=O)Nc2ccc(Oc3ncnc4ccn(C)c34)cc2)c1,0
10,O=C(NC1CCN(c2ccnc(Nc3ccc(F)cc3)n2)C1)c1cc2ccccc2s1 (stereo not shown) [GSK1379716],12
11,O=c1[nH]cc(-c2ccc(N3CCOCC3)cc2)c2sc(-c3cn[nH]c3)cc12 [GSK2276055],0
12,Nc1ncc(-c2cccnc2)c2scc(-c3ccc4c(c3)CCN4C(=O)Cc3ccccc3)c12 [GSK683281],0
13,O=C(Nc1cccc(Oc2ccc3nc(NC(=O)C4CC4)cn3n2)c1)c1ccccc1C(F)(F)F,22
14,Cl.Cl.NCC(NCc1ccc(-c2ccnc3[nH]ccc23)s1)c1ccccc1 (stereo not shown) [GSK1321565],0
15,COc1ccc(CNC(=O)NC2CCN(c3ccnc(Nc4ccc(F)cc4)n3)CC2)cc1 [GSK1379788],0
16,CCn1c(-c2nonc2N)nc2c(C#CC(C)(C)O)nc(OC[C@H](N)c3ccccc3)cc21 [GSK943949],0
17,CN(c1ccc(NC(=O)Nc2cc(C(F)(F)F)ccc2F)cc1)c1ccnc(Nc2ccc(S(N)(=O)=O)cc2)n1 [GW809893],72
18,O=C(Nc1n[nH]c2nc(-c3ccc(O)cc3)ccc12)C1CC1 [SB-710363],0
19,O=C(Nc1cccc(-c2nn3ccccc3c2-c2ccnc(Nc3cccc(F)c3)n2)c1)c1c(F)ccc(F)c1Cl [GSK357952],6

row,Compound,%Inh [%]
1,Nc1ncnc2c1nc(-c1ccccc1)n2-c1ccccc1 [SKF-97293],30
2,Cc1cccc(Nc2nc(N[C@H]3CCNC3)ncc2C(N)=O)c1.Cl [GSK2197149],0
3,COc1cccc(C2=C(Nc3ccc(Cl)c(C(=O)O)c3)C(=O)NC2=O)c1 [SB-390769],0
4,COc1cc(Nc2nccc(-c3c(-c4cccc(NC(=O)c5c(F)cccc5F)c4)nn4ccccc34)n2)cc(OC)c1OC [GSK323521],0
5,CC(=O)Nc1nc2cnc(Nc3cc(NC(=O)c4cccc(C5(C#N)CC5)c4Cl)ccc3C)nc2s1,12
6,c1ccc(Oc2ccc(Nc3ccnc4cc(-c5ccc(CNCCN6CCOCC6)o5)ccc34)cc2)nc1 [GW567145],5
7,CNC(=O)c1ccccc1Nc1nc(Nc2ccc(N3CCOCC3)cc2)ncc1Cl.Cl [GSK1576028],62
8,Cl.Cl.NCC(NC(=O)c1cc(-c2ccccc2)c(-c2ccnc3[nH]ccc23)s1)c1ccccc1 (stereo not shown) [GSK1321561],0
9,Fc1ccc(-c2ncn(C3CCNCC3)c2-c2ccnc(Oc3ccc(-c4ccccc4)cc3)n2)cc1 [SB-245391],27
10,Cn1cc(-c2ccc3c(c2)CCN3C(=O)Cc2cccc(F)c2)c2c(N)ncnc21 [GSK2603358],0
11,COc1cc(Nc2nccc(N3CCC(NC(=O)c4cc5ccccc5s4)C3)n2)cc(OC)c1OC (stereo not shown) [GSK1379760],0
12,CC(=O)N1CCN(c2ccc(Nc3nccc(-c4sc(C(C)C)nc4-c4cccc(NS(=O)(=O)c5cccc(Cl)c5)c4)n3)cn2)CC1 [GSK1660437],0
13,COc1cc(Nc2ncc3c(C)nc(-c4cc5ccccc5[nH]4)n3n2)cc(OC)c1OC [GW869516],0
14,CN1CCN(Cc2cccc(-c3ccc4c(Nc5ccc(Oc6ccccc6)cc5)ccnc4c3)c2)CC1 [GW578342],4
15,Nc1ncc(-c2ccc3nccc(-c4ccncc4)c3c2)cc1S(=O)(=O)N1CCOCC1 [GSK1627798],0
16,CN(C)S(=O)(=O)c1cc(-c2ccc3nccc(-c4cccc(S(N)(=O)=O)c4)c3c2)cnc1N [GSK1669921],14
17,CCn1c(-c2nonc2N)nc2c(C#CC(C)(C)O)ncc(OCCCCN)c21.O=C(O)C(F)(F)F.O=C(O)C(F)(F)F [GSK507274],9
18,Cc1ccc(C)c(NC(=O)NC2CCN(c3ccnc(Nc4ccc(F)cc4)n3)C2)c1 (stereo not shown) [GSK1379720],0

# Source: paper PMC5540273 (PLoS ONE, 2017)
